Source: PubChem
Pin1 inhibitor – human Pin1 inhibition | Pin1 FP peptide displacement, HiFluor488, 10 min | AID 504891 | Q13526 | Potency, µM (highest dose often 115 µM), inactives show top-dose activity, negative = inhibition, most hits filed as inhibitors | actives 0.009% (n = 390,000); active = well fitted inhibition curve with a large enough effect in the polarisation, with a control signal flat, not every such curve was filed as active; inconclusive = small, poorly fitted or top-dose-only effect, or effect the other way, or a change in a side signal; inactive = no such curve, though single readings can be large or run the other way; the % refers to the polarisation; note: potency is the fitted concentration of half-maximal effect
Target sequence (Q13526 whole entry, looked up): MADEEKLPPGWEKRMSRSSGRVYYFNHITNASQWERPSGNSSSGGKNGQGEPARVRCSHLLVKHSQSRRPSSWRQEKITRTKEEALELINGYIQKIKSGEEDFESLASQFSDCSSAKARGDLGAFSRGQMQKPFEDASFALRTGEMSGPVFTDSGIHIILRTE
RGS12 GoLoco inh – RGS12 GoLoco-Gai1 interaction inhibition | Gai1:RGS12 GoLoco peptide FP, rhodamine, 10 min | Potency, µM (series often up to 61.6 µM), for inactives: top-dose activity, negative = inhibition, hits mostly inhibitors | P63096 | actives 0.44% (n = 230,000); active = well fitted inhibition curve with a large enough effect, not every such curve was filed as active; inactive = no such curve, though single readings can be large or run the other way; note: potency is the fitted concentration of half-maximal effect; nearly all actives have a fitted effect of over 30% in size
PI5P4Ka inh – blocks human PI5P4K alpha kinase activity | AID 652105 | actives 1.2% (n = 330,000) | max response, % | P48426 | PI5P4Kalpha enzyme, ADP-Glo luminescence, 60 min; hits give low values; active = max response of -50% or lower; inconclusive = between -30% and -50%; inactive = -30% or higher; note: value at the top dose of about 77 µM
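Luminescence from ADP-Glo served as readout of PI5P4Kalpha activity in a qHTS format. Reaction: enzyme, substrate, compound, ATP at 5 microM final, 60 min at RT.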
PGK inhibitor – blocks T. brucei phosphoglycerate kinase; PGK/GAPDH coupled, Kinase-Glo luminescence, 60 min; actives 0.043% (n = 380,000); P07378; Potency, µM (top dose mostly 57.5 µM), without a hit: at the top dose activity change, negative = inhibition, actives largely listed as inhibitors; note: potency is the fitted concentration of half-maximal effect; nearly all actives have a fitted effect of over 60% in size
Target sequence (P07378 whole entry, looked up): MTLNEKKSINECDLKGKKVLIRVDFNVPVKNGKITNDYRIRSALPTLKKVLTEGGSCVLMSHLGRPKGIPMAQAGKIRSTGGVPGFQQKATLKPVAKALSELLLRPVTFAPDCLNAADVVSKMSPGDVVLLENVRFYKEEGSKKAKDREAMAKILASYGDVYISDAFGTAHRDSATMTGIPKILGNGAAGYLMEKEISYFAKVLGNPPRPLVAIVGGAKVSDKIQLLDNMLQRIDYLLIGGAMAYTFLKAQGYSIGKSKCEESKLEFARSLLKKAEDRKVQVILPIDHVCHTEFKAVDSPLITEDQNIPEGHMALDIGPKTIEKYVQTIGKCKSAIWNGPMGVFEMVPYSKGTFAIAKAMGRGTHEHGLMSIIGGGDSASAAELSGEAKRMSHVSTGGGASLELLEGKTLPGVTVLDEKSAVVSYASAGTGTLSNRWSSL
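Recombinant glycosomal PGK reaction used 1,3-bisphosphoglycerate generated in-well by GAPDH (100nM final) in 100mM TEA pH 7.6, 5mM MgCl2, 0.01% Tween-20. After 60 minutes at room temperature, ATP was read by Kinase-Glo Plus luminescence end-point.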
PI4K2A block – blocks human PI4K2A kinase activity; activity change, negative = inhibition, % at 76.9 µM; Q9BTU6; AID 1346378; purified PI4K2A, ADP-Glo luminescence, 1 h; hits give low values; actives 0.13% (n = 420,000); in the data active = activity change below about -50%; inconclusive = mostly about -30% to -49%;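 note: -100% = wells without enzyme as full effect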
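Compounds are screened against recombinant PI4K2A using PI as substrate and ATP, the latter dispensed at 300 microM. Reactions run one hour at ambient temperature before ADP-Glo detection; full inhibition defined by wells lacking enzyme.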
GCN5L2 inh – blocks human GCN5L2 histone acetyltransferase; Potency, µM (doses to about 58.9 µM), for inactives: at the highest dose activity change, negative = inhibition, most hits filed as inhibitors; GCN5L2 HAT assay, ThioGlo1 CoA-SH fluorescence; Q92830; actives 0.21% (n = 390,000); AID 504327; note: potency is the fitted concentration of half-maximal effect
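qHTS, 1536-well. 20nM enzyme, pH 7.5 HEPES/EDTA/Tween-20 buffer; 15 min compound preinc., RT. Start: 75uM H3(1-25), 70uM AcCoA, 50uM ThioGlo1. Read Ex340/Em540 at t=0 (autofluorescence flag) and t=20 min.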
* = called active by the depositor; i = inactive; ? = inconclusive; · = not tested or not shown; ! = a repeat was not active; [ ] = dose if it differs, or a comment. In the library only some 1.2% were active in any assay of this set; here they are far more common. Unless noted, calls come from the whole dose curve; as a rule, active = well fitted curve in the direction sought with a large enough effect; inconclusive = small, poorly fitted or top-dose-only effect, or another doubt; inactive = no such curve, though single readings can be large; an effect the other way counts as inactive or inconclusive. Unless noted, % is set by controls: 0 for no effect and ±100 for the full control effect.

SMILES | Pin1 inhibitor | RGS12 GoLoco inh | PI5P4Ka inh | PGK inhibitor | PI4K2A block | GCN5L2 inh
O=C(Nc1ccc(Nc2ccccc2)cc1)c1ccc(Cl)cc1 | -2.6% | · | 1.0 | 0.1% | -15.9 | ·
CCCn1nc2cc(C(=O)NC3CCCc4ccccc43)ccc2c1OCC (stereo unspecified) | -10.0% | 6.6% | 1.2 | -1.6% | 0.0 | 10µM*
CCCCCNC(=O)C(c1cccc2ccccc12)n1c(=O)c(-c2ccco2)nc2ccccc21 (stereo unspecified) | · | · | -56.6* | · | -23.0 | ·
COc1ccccc1CNC(=O)CCn1c(=O)c2ccccc2n(CC(=O)Nc2ccc(C)cc2Cl)c1=O | 5.6% | · | · | -3.1% | 3.6 | -0.2%
COc1ccc(/C=C2/SC(=S)N(Cc3ccccc3)C2=O)cc1O | 12.3% | · | 4.4 | -1.2% | 0.4 | -6.0%
Cc1cc(C)c2c(=O)n(CC(=O)N3CCC(Cc4ccccc4)CC3)sc2n1 | · | -3.1% | · | · | · | 1.9%
O=C(O)/C=C/C(=O)Nc1ccc(C2(c3ccc(NC(=O)/C=C/C(=O)O)cc3)c3ccccc3-c3ccccc32)cc1 | -16.3% | · | -58.5* | -8.7% | -2.9 | -20.5%
O=C(O)COc1ccc2c(c1)O/C(=C\c1ccco1)C2=O | ? | · | ? | 28.2µM* | -21.6 | -16.5%
CCOc1ccc(-c2ccc(/C=C3/C(=N)N4C(C)=CSC4=NC3=O)o2)c([N+](=O)[O-])c1 | ? | 18.5% | -59.3* | -0.4% | -27.4 | -8.0%
O=C(CSc1nnnn1-c1ccccc1)Nc1ccc(N2CCOCC2)c(Cl)c1 | -6.9% | 7.08µM* | · | -1.2% | 1.6 | ·
CCOC(=O)C1(Cc2ccc(Cl)cc2)CCN(C(C)Cc2ccc(O)c(OC)c2)CC1 (stereo unspecified) | -0.4% | · | 0.7 | i | -3.9 | -3.2%
COC(=O)c1c(NC(=O)COC(=O)c2ccc(Cl)cc2[N+](=O)[O-])sc2c1CCCCC2 | 2.3% | 8.7% | 1.2 | i | 2.9 | 28.2µM*
N#CCC(=O)Nc1ccc(C(=O)OCC(=O)Nc2ccc3ccccc3c2)cc1 | ? | · | -51.3* | 6.2% | -0.7 | ?
CCCOc1ccc(/C=C/c2[nH]c(=O)[nH]c(=O)c2[N+](=O)[O-])cc1OCC | ? | 2.8% | -20.5 | 13.3% | -4.8 | -10.8%
COC(=O)/C(=C\C=C\c1ccccc1)NC(=O)c1ccccc1 | -1.0% | 6.3% | -53.5* | -0.3% | -2.7 | -20.8%
N#CCC(=O)Nc1ccc(C(=O)OCC(=O)c2ccc3c(c2)OCCO3)cc1 | ? | 80.2% | -74.2* | 12.3% | -1.3 | -17.6%
O=C(CSc1ncc(S(=O)(=O)c2ccc(Cl)cc2)c(=O)[nH]1)Nc1cccc(C(F)(F)F)c1 | ? | · | · | -14.3% | -8.9 | -7.3%
O=C(Oc1ccccc1Cl)C1CCN(C(=O)c2ccc(F)cc2)CC1 | -8.7% | · | 9.8 | -0.3% | -2.0 | 3.1%
COc1ccc(OC)c(/C=N/NC(=O)c2[nH]nc3c2CCc2ccccc2-3)c1 | 13.2% | -5.7% | -50.5* | -3.2% | -1.9 | -6.5%
COc1cc(/C=C(\C#N)c2[nH]nc(N)c2C#N)cc(OC)c1O | 49.5% | -3.5% | -64.3* | -2.6% | 6.1 | 0.0%
O=C(Cn1nnc2c(cnn2-c2ccc(F)cc2)c1=O)Nc1ccccc1C(F)(F)F | 0.3% | 5.1% | 0.0 | -2.5% | 1.0 | 12.6µM*
CCCCc1oc2ccccc2c1C(=O)c1cc(I)c(N(CC)CCOCC)c(I)c1 | -0.6% | · | · | · | · | ·
O=C(NN=C1CCCC1)c1cc(O)cc(O)c1 | ? | · | -79.5* | ? | 2.8 | -15.4%
O=C(NCc1ccccc1Cl)C1CCCN(c2ncccn2)C1 (stereo unspecified) | · | · | · | · | -2.7 | ·
COc1ccc(NC(=O)CN(C)C(=O)c2cc(-c3ccccc3)nc3ccccc23)cc1 | 4.9% | · | -3.0 | 8.7% | 5.7 | -5.9%
SMILES | Pin1 inhibitor | RGS12 GoLoco inh | PI5P4Ka inh | PGK inhibitor | PI4K2A block | GCN5L2 inh
CN(C)/C=C1/C(=O)N(c2ccc([N+](=O)[O-])cc2)N=C1c1ccccc1 | · | 3.3% | · | · | · | -14.5%
Cc1c(C)c2cc3c(c(C)c2oc1=O)OCN(CCc1ccc(F)cc1)C3 | -6.5% | · | · | 0.6% | -5.4 | -15.6%
CC(=O)Nc1n[nH]c(=S)s1 | 0.0% | · | -85.7* | i | -12.6 | ·
CCC(C)Sc1ccc(-c2nc3cc(C)ccn3c2NC2CCCCC2)cc1 (stereo unspecified) | 48.2% | · | -1.2 | 2.0% | -4.6 | -23.7%
Cn1c(N)c(C(=O)COC(=O)c2cc(-c3ccco3)nc3ccccc23)c(=O)n(Cc2ccccc2)c1=O | · | 23.9% | · | · | · | -26.7%
CC(C)S(=O)(=O)C1=NSC2=NC(=O)/C(=C\c3ccc(-c4cccc(C(=O)O)c4)o3)C(=N)N21 | ? | 105.7% | -104.4* | -18.0% | -7.3 | 0.7%
CC1(C)CCN2CCC(C)(C)c3c(O)ccc1c32 | ? | · | -54.5* | 8.2% | -11.3 | 1.9%
CC(Sc1ccccc1)C(=O)NCCc1ccccc1 (stereo unspecified) | 0.4% | · | 2.5 | -8.8% | -0.8 | -6.1%
COC(=O)CCNS(=O)(=O)c1ccc2nsnc2c1 | 0.5% | · | 5.8 | -0.4% | -7.2 | -11.2%
CCOc1cc(/C=C2\SC(=O)N(CC(=O)Nc3ccccc3F)C2=O)cc([N+](=O)[O-])c1O | ? | 2.1% | -54.8* | -6.8% | 2.0 | 3.1%
Oc1c(Br)cc(C=Nc2ccc3nc(-c4ccccc4)[nH]c3c2)c(O)c1Br | 14.0% | 62.5% | -70.9* | -22.0% | -29.0 | ?
NS(=O)(=O)c1cc(C(=O)O)c(O)c2ccccc12 | · | 4.1%[14.2 µM] | · | · | · | ·
O=C(N/N=C/c1ccc2c(c1)OCO2)c1cc(-c2ccco2)nc2ccccc12 | ? | · | -54.8* | -5.6% | -20.3 | -8.5%
CCOC(=O)CSc1nc2ccc(S(=O)(=O)N3CCOCC3)cc2[nH]1 | 7.4% | 0.2% | 0.0 | 2.7% | -2.8 | -1.2%
CCOc1ccc(-c2nnc3ccc(SCC(=O)N4CCN(c5ccccc5)CC4)nn23)cc1 | 0.8% | · | 5.2 | i | 1.2 | ·
O=C(CN(Cc1ccccc1)S(=O)(=O)c1ccc(F)cc1)NCCC1=CCCCC1 | 3.6% | -6.4% | · | -6.0% | 4.4 | 0.794µM*
COc1cc(/C=C2/C(=O)NN(c3ccc(Cl)c(Cl)c3)C2=O)cc([N+](=O)[O-])c1O | ? | · | -88.3* | -19.3% | -8.2 | -6.1%
O=C(Sc1n[nH]c(=O)[nH]c1=O)c1ccccc1 | -4.3% | · | -74.5* | -3.7% | -9.8 | ·
COc1ccc(C(=O)Nc2ccc(S(=O)(=O)Nc3nccc(C)n3)cc2)cc1 | 3.6% | · | -8.4 | · | 2.4 | -2.2%
COC(=O)c1c(C)cc(C)n2c1nc1ccccc12 | -11.6% | -4.4% | -0.4 | -8.3% | 8.2 | -16.0%
COc1cc(C)cc(C(=O)O)c1C1=C(O)c2cccc(O)c2C(=O)C1=O | ? | -1.0% | -77.6* | -26.1% | -10.3 | -0.9%
Cc1nc(Nc2ccc(C(=O)O)cc2)nc(Nc2ccc(C(=O)O)cc2)c1[N+](=O)[O-] | -23.9% | -6.0% | -56.4* | -5.9% | -10.4 | -0.8%
COc1ccc(NC(=O)CN2C(=O)C(=O)c3ccccc32)c(OC)c1 | 9.1% | · | · | -6.2% | 5.7 | -3.0%
